# In the library only some 6.9% were active in any assay of this set; here they are far more common.
# SW480 rereplic: A quantitative high throughput screen for small molecules that induce DNA re-replication in SW480 colon adenocarcinoma cells; SW480 DNA re-replication, Hoechst DNA content imaging, 48 h; Potency, µM (titrated, usually from 46.1 µM), most hits filed as activators; 340,000 compounds, 1.8% hits; AID 624297, 2012; further: nearly all actives have a fitted effect of over 55% in size
#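 Image-based read-out: total Hoechst fluorescence of nuclei (405 nm excitation, 500-530 nm emission), with hits raising the fraction of high-intensity nuclei. SW480 colon cells incubated 48 hr with compounds at 37 C.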
# Vif-APOBEC3F blk: qHTS for Inhibitors of Vif-A3F Interactions: qHTS | HeLa A3F-eYFP + Vif (tagged APOBEC3F with the HIV-1 protein that degrades it), YFP fluorescence increase | 390,000 compounds, 0.2% hits | Potency, µM (highest dose often 46.1 µM); further: nearly all actives have a fitted effect of over 65% in size
#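 HeLa cells stably expressing Vif plus C-terminally eYFP-tagged A3F were seeded, incubated overnight at 37 deg C, dosed with compound, incubated overnight again at 37 deg C. Yellow fluorescence (Ex 488/Em 500-530) reported blocked Vif-mediated A3F-eYFP degradation.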
# Vif-A3G inh: qHTS for Inhibitors of Vif-A3G Interactions: qHTS; 410,000 compounds, 0.076% hits; AID 602310, 2012; DNA dC->dU-editing enzyme APOBEC-3G (Homo sapiens), Q9HC16; HeLa A3G-eYFP + Vif (tagged APOBEC3G with the HIV-1 protein that degrades it), YFP fluorescence, overnight; Potency, µM (doses to about 46.1 µM), actives largely listed as inhibitors; further: nearly all actives have a fitted effect of over 60% in size
# Target sequence (Q9HC16 whole entry, looked up): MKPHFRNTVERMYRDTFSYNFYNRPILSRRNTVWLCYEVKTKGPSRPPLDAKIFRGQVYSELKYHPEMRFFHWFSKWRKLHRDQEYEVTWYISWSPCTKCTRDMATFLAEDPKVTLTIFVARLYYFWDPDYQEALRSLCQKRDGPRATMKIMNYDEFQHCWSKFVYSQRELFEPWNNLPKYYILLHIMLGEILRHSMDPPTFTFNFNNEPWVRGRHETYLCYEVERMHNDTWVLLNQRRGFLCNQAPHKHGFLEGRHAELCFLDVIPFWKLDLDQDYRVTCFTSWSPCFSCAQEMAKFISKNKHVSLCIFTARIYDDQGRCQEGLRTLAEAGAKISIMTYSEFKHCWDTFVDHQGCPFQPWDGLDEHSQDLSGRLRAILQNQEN
#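 Read-out is eYFP fluorescence (Ex 488/Em 500-530) from Vif-expressing HeLa A3G-eYFP cells; more signal means A3G escaped Vif-mediated degradation. Cells plated overnight, compound pinned in, incubated overnight at 37 deg C.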
# Giardia kill: Small Molecules that selectively kill Giardia lamblia: qHTS. Giardia lamblia trophozoite viability. activity change, % at 7.66 µM, hits read low. 340,000 compounds, 0.15% hits; in the data active means activity change below about -80%; inconclusive means between about -30% and that limit;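 further: parasites exposed to compound for two days anaerobically before the ATP read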
#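 Luminescence from cellular ATP indicates surviving trophozoites (100 cells/well) following 48 hrs anaerobic compound treatment at 37 deg C; signal develops 15-30 min at room temperature.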
# MCF10A rerep: A quantitative high throughput screen for small molecules that induce DNA re-replication in MCF 10a normal breast cells; MCF 10A DNA re-replication, Hoechst nuclear intensity, 48 h; 350,000 compounds, 2.9% hits; Potency, µM (top dose mostly 46.1 µM), most hits filed as activators; further: nearly all actives have a fitted effect of over 50% in size
# IL1B secr inh: qHTS for Inhibitors of Inflammasome Signaling: IL-1-beta AlphaLISA Primary Screen. THP-1 LPS/ATP IL-1B secretion, AlphaLISA, 16 h; hits give low values. activity change, % at 57.5 µM. 360,000 compounds, 4.7% hits; in the data active means activity change below about -50%; inconclusive means mostly about -30% to -49%
#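 THP-1 cells pretreated 1 hr with compounds (up to 57.5 uM final), then stimulated with LPS (250 ng/mL final) plus ATP (1.25 mM final); secreted IL-1B measured by AlphaLISA after 16 hr, decreased signal indicating inhibition.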
# Hits are given with their value; - = inactive; ? = inconclusive; . = no result given. Unless noted, the call rests on the fitted dose curve; in most records, active means well fitted curve in the direction sought with a large enough effect; inconclusive means small, poorly fitted or top-dose-only effect, or another doubt; inactive means no such curve, though single readings can be large; an effect the other way counts as inactive or inconclusive.
SMILES,SW480 rereplic,Vif-APOBEC3F blk,Vif-A3G inh,Giardia kill,MCF10A rerep,IL1B secr inh
CC(CC(=O)Nc1ccncc1)c1ccccc1 (configuration not stated),-,-,-,-,-,-
OCC1(CCc2ccccc2)CCCN(CCCc2ccccc2)C1 (configuration not stated),-,-,-,-,-,-73
COc1ccc(F)cc1S(=O)(=O)NCCc1csc2nc(-c3cccc(C)c3)nn12,.,-,-,.,.,.
CCn1nnc2cc(C(=O)Nc3ccc(Cl)cc3C)ccc21,.,-,-,.,.,.
CCOC(=O)C1(c2ccccc2)SC(C(=O)OCC)(c2ccccc2)S1 (configuration not stated),.,-,-,.,.,-66.2
CCOc1ccc(OCC)c(NS(=O)(=O)c2c(C)[nH]c(=O)[nH]c2=O)c1,.,-,-,.,.,.
Cc1ccccc1-c1nc(CN2CCCC2c2ccc(F)cc2)c(C)o1 (configuration not stated),-,-,-,-,15µM,-
CC(CC(=O)Nc1cccc(Cl)c1)c1ccccc1 (configuration not stated),-,-,-,-,-,-72
C=C1C(=O)OC2C1C(OC(=O)C(C)=CC)CC(=C)C1C(O)C3OC3(C)C21O (configuration not stated),21µM,-,?,-,13µM,-101
COc1ccc(CCNC(=O)c2ccccc2OCc2c(C)noc2C)cc1,-,-,-,-,-,-
COc1ccc2oc(C(=O)c3ccccc3)c(N)c2c1,?,-,-,-,14.6µM,-
CCn1cc(C(=O)NCc2ccncc2)c(=O)c2cc(F)c(N3CCN(C(=O)c4ccco4)CC3)cc21,-,-,-,-,?,?
CCc1nc(CN2CCCC(C(=O)Nc3ccc(-c4cccc(OC)c4)cc3)C2)c(C)[nH]1 (configuration not stated),.,-,-,.,.,-
O=C1c2cnc3nc(SCc4cccc(Cl)c4)nn3c2CC2c3ccccc3CCN12 (configuration not stated),2.6µM,-,-,-,2.1µM,-
Cc1cc(C)c(C#N)c(SCCN2CCOCC2)n1,-,-,-,-,-,-
Cc1ccc(NC(=O)c2ccccc2NS(=O)(=O)c2ccc(Cl)s2)cc1,?,-,-,-,9.2µM,-
CC(=O)c1sc(NC(=O)Cc2c(F)cccc2Cl)nc1C,-,-,-,-,-,-
O=C(Cn1ncc(Cl)c(Cl)c1=O)N1CCc2ccccc21,-,-,-,-,10µM,-109
Cc1ccccc1CS(=O)(=O)c1ccc(C(=O)N2CCOCC2)cc1[N+](=O)[O-],-,-,-,-,-,-87.9
COc1ccccc1NC(=O)C1=C(C)Nc2c(C(=O)Nc3ccc(F)cc3)cnn2C1c1cccc([N+](=O)[O-])c1 (configuration not stated),.,-,-,.,.,.
CCOC(=O)c1c(C)[nH]c(-c2csc(N)n2)c1C,?,-,?,-,16µM,-
O=C(CN1C(=O)CSc2cc(S(=O)(=O)N3CCCCCC3)ccc21)NCCc1ccccc1,?,-,-,-,-,-62
Cc1ccc(-n2c(C)cc(C(=S)N3CCOCC3)c2C)cc1C,-,-,-,-,-,-67
CC(O)CNCCCOc1ccccc1OCc1ccccc1 (configuration not stated),-,-,-,-,-,-52
CCC(C)Cn1cnc2c(Sc3c([N+](=O)[O-])ncn3C)nc(N)nc21 (configuration not stated),-,-,-,-,?,-56
SMILES,SW480 rereplic,Vif-APOBEC3F blk,Vif-A3G inh,Giardia kill,MCF10A rerep,IL1B secr inh
Cc1ccc(-n2ncc3c(NNC(=O)c4ccccc4C)ncnc32)cc1,.,?,-,.,.,.
CCOc1ncccc1C(=O)N1CCN(c2cccc(C)c2C)CC1,0.73µM,-,-,-,?,-
Cc1ccc(NC(=O)CSc2nc3nccnc3c(=O)n2CCc2c[nH]c3ccccc23)c(C)c1,.,-,-,.,.,.
CCC(=O)N1CCc2cc(S(=O)(=O)N(C)c3cccc(C)c3)ccc21,.,-,-,.,.,.
COc1ccc(-c2cc(C(F)F)n3ncc(C(=O)N4CCSCC4)c3n2)cc1,5.17µM,-,-,-,?,-
O=C(C/C=N\O)Nc1ccc(Oc2ccccc2)cc1,-,-,-,-,-,-
O=C1CCCCCN1Sc1ccccc1,?,?,-,-,?,-101
Nc1ncnc(Sc2ccccc2)c1[N+](=O)[O-],-,-,-,-,-,-102.7
COc1ccc(CNc2cc(C)nc3ccc(OC)cc23)cc1,?,-,-,-,?,-93
CC(C)CCN1C(Nc2ccccc2)=NC[C@@H]1CC(C)C,-,-,-,-,-,-
O=C1CC(c2cc(Br)ccc2F)c2cc3c(cc2N1)CCC3 (configuration not stated),1.16µM,-,?,-,1.46µM,-
Cc1ccc(-c2nnc(NC(=O)CCS(=O)(=O)c3ccc(F)cc3)o2)c(C)c1,-,?,-,-,8.2µM,-
CCOc1ccc(OCc2ccc(C(=O)NCc3ccncc3)o2)cc1,-,-,-,-,18.4µM,?
COC(=O)c1ccc(NC(=O)CN2C(=O)CC(c3ccccc3)Sc3ccccc32)cc1 (configuration not stated),.,-,-,.,.,.
COc1cccc(-c2nn(C)c3sc(C(=O)NCCCN(C)Cc4ccccc4)cc23)c1,16µM,-,-,-,?,-79
CCOc1ccc(CCNC(=O)c2cc3cccc4c3n2CCS4)cc1,.,-,-,.,.,.
Fc1c(F)c(C(F)(F)F)c(F)c(F)c1N/N=C\c1cccs1,?,-,-,-,?,-74
CC(=O)Nc1ccc2nc3c(=O)n(C)c(=O)n(C)c3nc2c1C,.,-,-,.,.,.
O=c1[nH]c2ccccc2n2c(=S)[nH]nc12,-,22.4µM,-,-,-,-
O=S(c1cc(Cl)cc(Cl)c1O)c1cc(Cl)cc(Cl)c1O,-,.,.,.,13µM,-67
CCN(CC)CCN1C(=O)C2C(C(=O)Nc3cccc(SC)c3)C3C=CC2(O3)C1C(=O)NC1CCCC(C)C1C (configuration not stated),18.4µM,-,-,-,-,-
CCOc1ccc(CCNC(=O)c2ccc3c(c2)nc2n3CCOC2)cc1OCC,.,-,-,.,.,.
CCOc1ccc(NC(=O)c2cc3c(n(-c4ccc(OC)cc4)c2=O)CC(C)(C)CC3=O)cc1,.,-,-,.,.,.
Cc1ccc(Cn2c(=N)c(C(=O)NC3CCCC3)cc3c(=O)n4ccccc4nc32)cc1,1.6µM,-,-,-,?,-

# Assay outcomes: PubChem BioAssay, National Center for Advancing Translational Sciences (NCATS)
